Assay outcomes (PubChem BioAssay)
Rows were chosen to be rich in hits. Some 28% of all compounds tested hit in one or more screens of this group.
CYP2C9 inhib: blockers of cytochrome P450 2C9 activity – biochemical, luminescence, ADME assay, primary screen | 20% of 96,000 active | inhibition, % at 5 µM | CYP2C9 Supersomes, luciferin-H conversion | AID 777, 2007 | P11712;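 active = blocking of liver enzyme CYP2C9 beyond about 50% at 5 µM, limit read from the data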
Target sequence (P11712 whole entry, looked up): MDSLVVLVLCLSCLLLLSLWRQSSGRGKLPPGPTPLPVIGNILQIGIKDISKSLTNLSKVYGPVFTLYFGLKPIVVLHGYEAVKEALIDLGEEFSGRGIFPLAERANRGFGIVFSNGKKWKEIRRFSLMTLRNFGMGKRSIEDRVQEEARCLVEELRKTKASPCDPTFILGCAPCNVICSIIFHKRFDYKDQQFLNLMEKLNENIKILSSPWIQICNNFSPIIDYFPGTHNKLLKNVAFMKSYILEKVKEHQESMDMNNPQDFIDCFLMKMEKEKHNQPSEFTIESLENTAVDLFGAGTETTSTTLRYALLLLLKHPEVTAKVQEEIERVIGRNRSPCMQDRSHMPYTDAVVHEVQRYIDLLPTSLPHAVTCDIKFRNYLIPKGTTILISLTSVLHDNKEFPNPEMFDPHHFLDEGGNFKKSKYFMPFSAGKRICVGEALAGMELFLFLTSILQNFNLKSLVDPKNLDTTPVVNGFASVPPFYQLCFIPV
CYP2C19 act: human CYP2C19 activators, primary screen, biochemical, luminescence; Cytochrome P450 2C19 (Homo sapiens), P33261; recombinant CYP2C19, luciferin-H EGE luminescence; active compounds read high; 0 = fully inhibited enzyme, 1 = untreated enzyme; AID 1025, 2008; activation factor at 5 µM; 96,000 tested, under 10 active;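 active = activation factor of at least 2 at 5 µM in the primary screen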
CYP2C19 inh: blockers of cytochrome P450 2C19 activity – biochemical, luminescence, ADME assay, primary screen. P33261. CYP2C19 Supersomes, luciferin-H EGE luminescence, 30 min. inhibition, % at 5 µM. 21% of 96,000 active. AID 778, 2007;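 active = CYP2C19 inhibition above a set limit at 5 µM in the primary screen, cut at about 50% in these data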
PLK1 kinase inh: human PLK1 kinase inhibitors, primary screen, biochemical, TR-FRET | inhibition, % at 10 µM | recombinant PLK1 kinase, TR-FRET peptide phosphorylation | AID 619, 2007 | 0.53% of 97,000 active | Serine/threonine-protein kinase PLK1 (Homo sapiens), P53350;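 active = inhibition of 50% or more in the single-concentration screen; inactive = inhibition below 50%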
Plk1 PBD FP: Plk1 polo box domain binding inhibitors, primary screen, biochemical, fluorescence polarization. AID 693, 2007. 0.13% of 97,000 active. Plk1 PBD phosphopeptide binding. inhibition, %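 (tested at about 20 µM)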; in the data active = inhibition above about 34%, passing the limit was not always enough
CYP2C9 activ: human CYP2C9 activators, primary screen, biochemical, luminescence. activation factor at 5 µM. 1.4% of 96,000 active. Cytochrome P450 2C9 (Homo sapiens), P11712. recombinant CYP2C9, luciferin-H conversion; active compounds read high; factor 1 = untreated enzyme, 0 = blocked;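 active = activation factor of 2 or more for CYP2C9 at a 5 µM dose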
Numbers stand for hits; 0 = inactive; - = no result given.

SMILES	CYP2C9 inhib	CYP2C19 act	CYP2C19 inh	PLK1 kinase inh	Plk1 PBD FP	CYP2C9 activ
COc1ccc2c(c1)C1=NN(/C(C)=C\C(C)=O)C(c3ccccc3)C1CC2 (stereo not given)	-	-	-	0	0	-
CCOc1ccc(C(C)(C)C)cc1S(=O)(=O)N1CCOCC1	50	0	68	0	0	0
Cc1ccc(SCC(=O)Nc2ccc(-c3nnc(-c4ccco4)o3)cc2)cc1	90	0	0	0	0	0
CC1(C)CC(=O)c2c(noc2-c2ccccc2)C1	0	0	0	0	0	0
COc1ccc(NC(=O)NCCN2C(=O)C3C4C=CC(C4)C3C2=O)cc1 (stereo not given)	0	0	0	0	0	0
Cc1ccc(CS(=O)(=O)c2ccccc2-c2nnc(-c3ccc(Cl)cc3)o2)cc1	90.7	0	0	0	0	0
CCOC(=O)CSc1nc2ccccc2n1CC(=O)N1CCN(c2ccccc2)CC1	0	0	0	0	0	0
Cc1ccc(C)c(N2CCN(C(=O)CC3Sc4ccccc4NC3=O)CC2)c1 (stereo not given)	51	0	71	0	0	0
Cc1cc(C(=O)COC(=O)C2=NNC(=O)CC2)c(C)n1-c1cccc(C(F)(F)F)c1	81	0	78	0	0	0
CCCn1c(=O)c2ccccc2n2c(SCC(=O)c3cc(C)n(CCOC)c3C)nnc12	0	0	0	-	-	0
Cc1ccccc1Cn1nc(C)c(NC(=O)c2noc3c2CCc2ccccc2-3)c1C	79	0	58	0	0	0
O=c1oc(-c2cccs2)nc2c1cnn2-c1ccccc1	0	0	0	-	-	0
FC(F)(F)Oc1ccc(Nc2nc3ccccc3o2)cc1	76	0	0	-	-	0
CCCCn1c(SCc2cc(=O)[nH]c3ccccc23)nc2c1c(=O)n(C)c(=O)n2C	0	0	0	-	-	0
COCCCn1[nH]c2c3c(ccc2c1=O)C(=O)c1ccccc1C3=O	63.6	0	0	0	0	0
COc1cc(S(=O)(=O)NC2CCCC2)ccc1F	0	0	90	0	0	0
Cc1ccc(C(=O)ONc2ccc(N=NC(=O)c3ccccc3O)cc2)cc1	91.8	0	99.8	0	0	0
Cc1csc(NC(=O)C(Cc2ccccc2)n2cccc2)n1 (stereo not given)	63	0	0	0	0	0
CC1(C)OC(=O)N(CCc2ccccc2)C1(C)O (stereo not given)	0	0	0	-	-	0
Cc1ccc(O)c(-c2cc(-c3ccccc3F)[nH]n2)c1	0	0	0	0	0	0
N#CC1(Cc2ccc([N+](=O)[O-])cc2)c2ccccc2C=CN1C(=O)c1ccccc1 (stereo not given)	68	0	68	0	0	0
CCCCNC(=O)CC1N=C2c3ccccc3N=C(SCC(=O)Nc3ccccc3C)N2C1=O (stereo not given)	0	0	0	0	0	0
CC1CN(S(=O)(=O)c2cccc(C(=O)OCc3cc(=O)oc4cc(O)ccc34)c2)CC(C)O1 (stereo not given)	82.7	0	68.6	0	0	0
CCCCCCC1CC(C)(/C(C)=N/NC(N)=O)OC1=O (stereo not given)	0	0	0	0	0	0
CCCC(C)NS(=O)(=O)c1ccc(OC)c(C)c1 (stereo not given)	0	0	81.2	0	0	0
SMILES	CYP2C9 inhib	CYP2C19 act	CYP2C19 inh	PLK1 kinase inh	Plk1 PBD FP	CYP2C9 activ
CN(c1ccc(OCC(=O)NC2CCCC2)cc1)S(=O)(=O)c1cccs1	72	0	0	0	0	0
CCn1nnnc1-c1ccc(OC)c(S(=O)(=O)N2CCCCC2)c1	0	0	0	0	0	0
c1ccc(C(c2ccccc2)N2CCN(Cc3nnnn3C3CCCC3)CC2)cc1	98	0	96	0	0	0
COc1cccc(C2C3=C(N=C4SCC(=O)N42)c2ccccc2CC3)c1OC (stereo not given)	60	0	87	0	0	0
COC(=O)Cc1cc(=O)[nH]c(/N=C(\N)Nc2ccccc2C)n1	-	-	-	0	0	-
O=C(Nc1cccc2ccccc12)c1cnccn1	0	0	0	-	-	0
Oc1c(/C=N/c2ncn[nH]2)ccc2ccccc12	0	0	0	0	0	0
COc1ccc(C(=O)c2c[nH]c3ccccc23)cc1	0	0	0	0	0	0
Cn1c(=O)cc(OCC(=O)NCc2ccccn2)c2ccccc21	0	0	0	0	0	0
